A selection: hits, their analogues and other compounds. The true share with any hit is near 19%.
SARS PLpro yeast: blocks SARS-CoV papain-like protease in a yeast assay | 330,000 tested, 0.19% active | S. cerevisiae expressing SARS-CoV PLpro, growth rescue | Potency, µM (highest dose often 32.9 µM), for the others: top-dose activity, positive = growth rescue, most hits filed as activators; calls by dose curve; also: potency is read from the fitted curve at half-maximal effect; 0% is about no effect; nearly all actives have a fitted effect of over 55% in size
CHX counter: counter-screen for Shiga toxin inhibitors: cycloheximide protein synthesis inhibition; max response, %; 300,000 tested, 12% active; cell reporter, cycloheximide protein synthesis inhibition counterscreen; in the data active = max response mostly above about 13%, no sharp cut-off; inactive = mostly below about 14%; also: read at 38.3 µM for the half of the compounds with a filed dose; 0% is about no effect
Shiga inhibitor: inhibitors of Shiga toxin in Vero cells; Vero cells, Shiga toxin protein synthesis inhibition reporter; AID 2315; 290,000 tested, 9.2% active; inhibition, % at 38.7 µM; in the data active = inhibition mostly above about 28%, no sharp cut-off; inactive = mostly below about 43%; also: 0% is about no effect
Pf growth 48h: P. falciparum growth inhibition at 48 hours (one generation). Potency, µM (titrated, usually from 28.7 µM), without a hit: at the top dose activity change, negative = inhibition, most hits filed as inhibitors. AID 504832. P. falciparum luciferase growth in erythrocytes, 48 h. 310,000 tested, 5.9% active; also: potency is read from the fitted curve at half-maximal effect; % is scaled to controls: 0 for no effect and ±100 for the full control effect
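Cell-based growth assay: transgenic P. falciparum expressing firefly luciferase, cultured in red cells within RPMI 1640 containing 0.5% w/v Albumax, 24 mM bicarbonate and gentamycin. A drop in luciferase activity indicates inhibition.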
Pf growth 96h: P. falciparum growth inhibition at 96 hours; P. falciparum luciferase reporter growth, 96 h; Potency, µM (top dose mostly 28.7 µM), without a hit: at the top dose activity change, negative = inhibition, actives largely listed as inhibitors; 320,000 tested, 6.9% active; AID 504834; also: potency is read from the fitted curve at half-maximal effect; % is scaled to controls: 0 for no effect and ±100 for the full control effect
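P. falciparum expressing integrated firefly luciferase, in erythrocytes at 2% hematocrit, 0.05% parasitemia, incubated with compounds 96 h at 37 C, 5% CO2. Growth inhibition read as loss of luminescence; two-generation exposure targets delayed-death apicoplast inhibitors.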
AMA1-RON2 inh: inhibitors of Plasmodium falciparum AMA1-RON2 interaction; AlphaScreen AMA1-biotinylated RON2 peptide binding; Potency, µM (titrated, usually from 58.2 µM), without a hit: top-dose activity change, negative = inhibition, usual class: inhibitors; 360,000 tested, 0.2% active;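 also: potency is read from the fitted curve at half-maximal effect; 0% = vehicle wells and -100% = peptide control; nearly all actives have a fitted effect of over 45% in size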
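AMA1 (3D7) with his tag at 25 nM final met compounds first, then biotinylated RON2 peptide at 25 nM; detection used donor plus acceptor beads, 10 µg/mL apiece, read by AlphaScreen after 30 min at room temperature.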
* hit, by the source's call; ? = inconclusive; . = no result shown. Unless noted, calls follow the shape of the dose curve; as a rule, active = well fitted curve in the direction sought with a large enough effect; inconclusive = small, poorly fitted or top-dose-only effect, or another doubt; inactive = no such curve, though single readings can be large; an effect the other way counts as inactive or inconclusive.

SMILES	SARS PLpro yeast	CHX counter	Shiga inhibitor	Pf growth 48h	Pf growth 96h	AMA1-RON2 inh
CCOC(=O)c1c(C)[nH]c(C(=O)C(C)Sc2ccc(Cl)cc2)c1C (stereo not drawn)	-29.1%	19.4*	107.0	-10.2%	82.7%	-17.2%
CC(=O)Nc1ccccc1Nc1cc(C#N)c(C#N)cc1[N+](=O)[O-]	3.0%	-1.7	-26.5	?	7.38µM*	10.4%
Cc1[nH]c(C)c(C(=O)/C=C/c2ccc([N+](=O)[O-])cc2)c1C	-14.1%	59.7*	128.8*	?	-22.2%	-3.3%
Cc1ccn(CCC(=O)Nc2ccc3c(c2)OCO3)n1	?	24.4*	72.6*	-11.4%	-5.8%	9.8%
Cc1nnc(NC(=O)c2oc3ccccc3c2C)s1	-3.1%	36.0*	89.9*	116.4%	201.0%	-1.3%
Fc1ccc(NC(=S)NCc2cccs2)cc1	24.7%	6.1	10.2	6.6%	0.0%	-5.6%
CCC(C(=O)NCCCN(CC)Cc1ccccc1)n1nc(C)c2sc3ccccc3c2c1=O (stereo not drawn)	3.3%	2.7	-2.2	10.4µM*	41.0%	-1.3%
Cc1occc1C(=O)NCCc1cccc(Cl)c1	-29.9%	69.4*	130.2*	.	93.9%	-2.7%
COc1ccc(Nc2nc3[nH]c(=O)cc(O)c3s2)cc1	-0.8%	11.3	0.4	?	?	-0.9%
CCOC(=O)CNC(=O)CSc1nc2sc(C)c(C)c2c(=O)n1C	-12.2%	-2.9	-27.1	17.3%	?	53.7%
CCN(CC)CCN(C(=O)c1ccc2c(c1)CCCC2)c1nc2ccc(C)cc2s1	-2.7%	19.8*	31.6	13.1µM*	?	-13.3%
CN(C)c1nc(SCC(=O)Nc2ccccc2)nc(N2CCOCC2)n1	-6.9%	-0.7	-9.4	-18.5%	?	4.7%
Cc1cc(C)c2c(=O)n3c(nc2c1)C(Cc1ccc(O)cc1)NC(=O)c1cc2ccccc2cc1-3 (stereo not drawn)	.	.	.	.	.	-0.7%
Cc1ccc(C)c(/C(O)=C2/C(=O)C(=O)N(CCN3CCOCC3)C2c2ccc(C)o2)c1 (stereo not drawn)	1.6%	-0.8	-16.6	-8.8%	12.8%	-18.2%
CS(=O)(=O)c1ccc(Cl)c(NC(=O)COC(=O)C23CC4CC(CC(C4)C2)C3)c1	-9.9%	.	.	5.22µM*	8.28µM*	3.9%
Cc1ncsc1CCC(=O)N1CCCC(C(=O)c2cccc(Cl)c2)C1 (stereo not drawn)	0.1%	-1.7	7.4	15.7%	33.0%	-13.8%
CCN(CC(=O)N1CCc2ccccc2C1)S(=O)(=O)c1ccc2ccccc2c1	6.9%	0.9	-16.9	.	-14.9%	-4.9%
Cc1cc(-c2ccc(C)c(S(=O)(=O)NCC3CCN(Cc4cccc(F)c4)CC3)c2)on1	3.0%	-0.9	8.1	9.28µM*	?	-4.2%
O=C(c1ccccc1)N(Cc1cccc(Br)c1)C1CCS(=O)(=O)C1 (stereo not drawn)	13.6%	6.5	-8.3	13.0%	8.6%	-3.9%
CC(C)(C)N1C(=O)c2ccc(C(=O)Nc3nccs3)cc2C1=O	-14.8%	31.4*	56.7*	-0.1%	56.9%	21.7%
Cc1nc2c(cc1C#N)C(=O)c1ccccc1-2	22.8%	8.6	-1.0	8.1%	22.1%	2.9%
Cc1ccc2oc(=O)c3cnn(CC(=O)N4CCc5ccccc5C4)c3c2c1	5.3%	-7.9	-16.1	.	2.62µM*	11.1%
O=C1c2ccccc2C(=O)N1CCc1ccccn1	-5.0%	15.7*	12.6	32.4%	8.8%	1.9%
Cc1cc(C)cc(NC(=O)Nc2cnccn2)c1	0.3%	-5.8	30.7	-1.2%	?	0.5%
CCSc1nnc(NC(=O)c2cccnc2)s1	9.0%	16.9*	35.0	33.6%	-11.5%	7.6%
SMILES	SARS PLpro yeast	CHX counter	Shiga inhibitor	Pf growth 48h	Pf growth 96h	AMA1-RON2 inh
O=C(c1ccco1)N1CCN(C(=O)c2cc3ccccc3oc2=O)CC1	2.6%	-2.4	-4.9	10.3%	-14.6%	16.8%
O=C(Nc1ccncc1)C1CCN(S(=O)(=O)c2cccc(C(F)(F)F)c2)CC1	2.5%	.	.	13.1µM*	9.28µM*	-2.6%
O=C(CS(=O)(=O)Cc1ccccc1)NCc1ccccc1Cl	0.5%	12.7	-2.4	0.1%	?	2.5%
COc1c(/C=N/Nc2ccc(C(=O)O)cc2)c(CCN(C)C(C)=O)cc2c1OCO2	0.6%	25.0*	69.7*	15.6%	19.3%	-1.7%
CCc1nnc(SCC(=O)N2CCCc3ccccc32)nc1CC	1.4%	1.2	-7.8	?	31.8%	-18.5%
O=C(Nc1ccccc1)c1ccc(S(=O)(=O)N2CCC(C(=O)O)CC2)cc1	2.6%	10.8	-32.1	9.3%	-22.6%	-2.2%
Cc1ccc(NC2c3ncccc3C(=O)N2c2ccccc2C)cc1C (stereo not drawn)	-1.1%	21.6*	71.6*	43.1%	9.2%	?
CCN(CC)CCCNC(=O)C1c2ccccc2C(=O)N(CCOC)C1c1ccc(F)cc1 (stereo not drawn)	0.0%	1.3	-17.0	0.9%	13.1µM*	-4.5%
COc1ccc(-n2nc3cc(C)c(NC(=S)NC(=O)c4ccccc4C)cc3n2)cc1	-2.4%	30.3*	111.8*	60.2%	110.6%	16.0%
O/N=C/c1cc(Br)ccc1OCc1cccc(F)c1	-17.0%	26.1*	92.7	45.6%	117.6%	-2.3%
Clc1ccc(Cl)c(-c2nc(-c3ccncc3)no2)c1	0.3%	-2.4	.	14.2%	?	5.9%
CN(C)CCN=Cc1c(O)n(-c2ccc(S(=O)(=O)N3CCOCC3)cc2)c(=O)c2ccccc12	-1.3%	.	.	-5.3%	1.0%	65.3%
COc1ccccc1CNC(=O)COc1cc2c(c3oc(=O)cc(C)c13)CCC(C)(C)O2	-4.5%	-3.2	-4.3	?	3.7µM*	-4.0%
O=C(NC(NC(=S)N1CCOCC1)C(Cl)(Cl)Cl)c1cccc2ccccc12 (stereo not drawn)	26.4%	-1.2	-14.1	2.94µM*	51.2%	-7.6%
CCCC(C)(C)C(=O)N1CCC1(C)C(=O)NS(=O)(=O)c1ccc(Br)cc1 (stereo not drawn)	.	.	.	.	.	0.7%
Cc1cccc(C(=O)N2CCCCCC2)c1[N+](=O)[O-]	-0.6%	-7.3	-4.8	23.8%	12.7%	-8.0%
CCCCOc1ccc(C(=O)N/C(=C/C=C/c2ccccc2)C(=O)NCCO)cc1	9.5%	1.5	-7.9	10.2%	86.1%	10.7%
CC1=NN(c2nc(-c3ccc(C)cc3)cs2)C(=O)C1N=Nc1cccc(O)c1 (stereo not drawn)	13.1%	9.3	15.3	-11.7%	3.9%	60.8%
O=C(OCC(=O)N1CCCC1=O)C1COc2ccccc2O1 (stereo not drawn)	1.3%	7.0	1.8	-0.5%	14.9%	-7.8%
COc1ccc(-n2nnnc2SCC(=O)NC(=O)Nc2ccc3c(c2)OCCO3)cc1	9.9%	21.2*	92.0*	34.5%	.	-3.0%
CC(C)c1nc2oc3c(NCCO)ncnc3c2c2c1COC(C)(C)C2	-1.4%	-1.5	-3.1	-6.6%	?	-8.7%
Cc1cccc(NC(=O)CSCC(=O)N=c2sccn2C)c1	-4.4%	.	.	-3.8%	6.3%	-8.1%

High-throughput results as filed in PubChem.
